TGFb inhibitor = qHTS for Inhibitors of TGF-b | HepG2 CAGA-GFP TGF-b/SMAD3 reporter, GFP fluorescence, 18 h; TGF-beta stimulated, 500 pg/mL final | Potency, µM (titrated, usually from 46.1 µM), for inactives: at the top dose activity, negative = inhibition, actives largely listed as inhibitors | hit rate 1.2% among 410,000; further: on the % scale 0 is the no-effect control and ±100 the full control effect; nearly all actives have a fitted effect of over 65% in size
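GFP signal (ex488/em500-530) from TGF-beta-stimulated HEPG2 CAGA-GFP cells, 500 pg/mL final, 18 h at 37 degrees C in DMEM plus 1% FBS, normalized to unstimulated and DMSO-stimulated controls.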
HepG2 tox = qHTS for Inhibitors of TGF-b: Cytotox Counterscreen. HepG2 CAGA-GFP viability, ATP luminescence, 18 h. Potency, µM (series often up to 46.1 µM), for inactives: top-dose activity change, negative = cytotoxicity, hits mostly cytotoxic. AID 588856, 2011. hit rate 0.76% among 410,000
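CellTiter-Glo luminescence gave cytotoxicity after 18 hours at 37 degrees C. The cells were HepG2 CAGA-GFP in 1% FBS DMEM, stimulated with 500 pg/mL TGF-beta after compound addition. %Activity was normalised to no-cell wells (complete cell-killing) and DMSO (no toxicity), and curves were fitted and classified.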
HT1080 IDH1KD tx = qHTS for induction of synthetic lethality in tumor cells producing 2HG: qHTS for the HT-1080-IDH1KD cell line; HT-1080 IDH1 knockdown viability, ATP luminescence, 48 h; Potency, µM (highest dose often 46.1 µM), without a hit: at the top dose activity, negative = toxicity, usual class: cytotoxic; hit rate 2% among 360,000; AID 686971, 2013;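 further: 0% = DMSO wells and -100% = cell-free medium wells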
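IDH1KD HT-1080 cells, 750/well, RPMI + 5% FBS; compound pinned after 2 h settling; 48 h, 37 °C; CellTiter-Glo luminescence; % activity normalised to DMSO and no-cell wells; curves fitted, classed by r2 and efficacy.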
TDP1 cell CPT = qHTS for Inhibitors of human tyrosyl-DNA phosphodiesterase 1 (TDP1): qHTS in cells in presence of CPT; chicken DT40 Tdp1-/-;hTDP1 cells + 20 nM CPT, ATP luminescence, 48 h; Potency, µM (doses to about 46.2 µM), inactives show at the top dose activity change, negative = growth inhibition, hits mostly inhibitors; hit rate 12% among 420,000; further: on the % scale 0 is the no-effect control and ±100 the full control effect; nearly all actives have a fitted effect of over 55% in size
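Cell growth measured by CellTiter-Glo luminescence after a minimum 48 h, 37 C compound exposure with 20 nM CPT in Tdp1-knockout DT40 cells stably expressing hTDP1, seeded 400/well; qHTS titration format.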
HT1080NT lethal = qHTS for induction of synthetic lethality in tumor cells producing 2HG: qHTS for the HT-1080-NT fibrosarcoma cell line; Potency, µM (doses to about 46.1 µM), for the others: at the highest dose activity, negative = less viability, hits mostly cytotoxic; AID 686970, 2013; hit rate 1.6% among 360,000; HT-1080-NT fibrosarcoma viability, CellTiter-Glo ATP luminescence, 48 h;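 further: NT is the 2HG producing partner of a matched IDH1 knockdown line; 0% = DMSO-treated cells and -100% = media-only wells without cells; nearly all actives have a fitted effect of over 55% in size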
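A 48-hour cytotoxicity screen used HT-1080-NT cells plated 2 hours before compound delivery. ATP-based CellTiter-Glo luminescence measured viability, normalized to DMSO and no-cell controls.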
DT40 TDP1 no CPT = qHTS for Inhibitors of human tyrosyl-DNA phosphodiesterase 1 (TDP1): qHTS in cells in absence of CPT. DT40 Tdp1-/- hTDP1 cells, no CPT, ATP luminescence, 48 h. Potency, µM (titrated, usually from 46.2 µM), without a hit: at the top dose activity change, negative = growth inhibition, hits mostly inhibitors. hit rate 15% among 420,000. AID 686978, 2013; further: on the % scale 0 is the no-effect control and ±100 the full control effect; nearly all actives have a fitted effect of over 55% in size
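Growth of hTDP1-complemented DT40 Tdp1-knockout cells is measured by ATP luminescence after at least 48 hr compound exposure at 37 °C, with DMSO substituting for the 20 nM CPT used in the parallel screen.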
* hit, by the source's call; ? = inconclusive; . = no result shown; ! = repeats disagree; [ ] = remark or other dose. Shown are actives, neighbours in structure and some others; about 17% of the full set was active somewhere. The call rests on the fitted dose curve; in most records, active means well fitted curve in the direction sought with a large enough effect; inconclusive means small, poorly fitted or top-dose-only effect, or another doubt; inactive means no such curve, though single readings can be large; an effect the other way counts as inactive or inconclusive. Potency means the concentration at half of the fitted maximal effect.

SMILES | TGFb inhibitor | HepG2 tox | HT1080 IDH1KD tx | TDP1 cell CPT | HT1080NT lethal | DT40 TDP1 no CPT
COc1ccc(-c2c(C(C)=O)c(C)nc3sc4c(=N)n(N)cnc4c23)cc1 | -7% | -22% | -4% | 26µM* | -14% | ?
Cn1c(-c2ccncc2)nc2cc(C(=O)N3CCCC3c3nccs3)cc(NC(=O)C3CCC3)c21 (stereo not drawn) | . | . | . | -12%[9.04 µM] | . | -15%
Cc1ccc(C2=NS(=O)(=O)N(C)C(C(=O)Nc3ccc(F)cc3F)=C2)cc1 | ? | -32% | 4% | 21µM* | -2% | ?
CCC1=NN2C(=N)/C(=C\c3cccn3-c3ccc(C)cc3C)C(=O)N=C2S1 | -20% | -14% | 0% | -7% | -1% | -19%
CC(=O)Oc1ccc(/C=C2/CCc3ccccc3C2=O)cc1 | ? | -73% | 1% | ? | -7% | ?
COc1cc2nc(=S)n3[nH]c(COc4ccccc4C)nc3c2cc1OC | -28% | -1% | -5% | 1.2µM* | 6% | 5.8µM*
Cc1c(Br)ccc(NC(=O)Cn2nc(-c3cccs3)ccc2=O)c1C | -3% | -11% | -4% | -9% | -23% | -19%
Cc1cc(C(=O)N2CCCC(N3CCN(c4cccc(C(F)(F)F)c4)CC3)C2)nn1C (stereo not drawn) | -8% | 4% | 0% | ? | -3% | ?
COc1cc(OC)cc(-c2noc([C@H]3C[C@H](O)[C@@H](CO)O3)n2)c1 | 5% | 0% | 15% | 11% | 11% | 1%
COc1ccc(C2CC(O)(c3ccccc3)Oc3cc(OC)ccc32)cc1 (stereo not drawn) | 18µM* | 13µM*! | ? | ? | ? | ?
CCCNS(=O)(=O)c1cc(Br)cc2c1N(C(=O)CC)CC2 | -14% | -12% | 13% | -12% | 15% | -13%
O=[N+]([O-])c1ccc(C[n+]2cccc3ccccc32)cc1 | -15% | -5% | -6% | ? | -11% | ?
Cc1ccc(NS(=O)(=O)c2ccc3c(c2)NC(=O)CCS3)c(Cl)c1 | -13% | -12% | -10% | ? | -14% | -13%
CN(C)S(=O)(=O)N1CCC(Oc2ccc(C(=O)NC3CCCCC3)cc2)CC1 | ? | -24% | 13% | -32% | 3% | ?
COc1ccccc1Cc1c(-c2ccco2)nc2ccc(Cl)cn12 | 16µM* | -96% | ? | 16µM* | ? | 23µM*
CC(C)(C)S(=O)N1Cc2cc(C(=O)NCC(F)(F)F)nc(-c3cccc(-c4cccc(F)c4)c3)c2[C@H]1CCO (stereo partly drawn) | ? | -8% | -28% | ? | -19% | 21µM*
CCc1nnc(SCC(=O)Nc2ccc(Cl)cc2F)c2cc3occc3n12 | 1% | -9% | . | 23µM* | . | 15µM*
CC(C)c1ccc(NC(=O)c2ccc(-c3ccnn3C)c3ccoc23)cc1 | 24% | -45% | 18µM* | 16µM* | 15µM* | 21µM*
O=C(OCCN1C(=O)c2ccccc2C1=O)c1cc(S(=O)(=O)N2CCOCC2)ccc1Cl | 26% | -2% | -1% | 9% | 1% | 3%
CCn1c(CNc2ccc(F)cc2)nnc1SCCN1CCCCC1 | 2% | -10% | 14% | 5% | 11% | -16%
Nc1ccc2cc3[nH]c4cc(N)ccc4c3nc2c1 | ? | -23% | ? | 2.9µM* | ? | 2.3µM*
CC(N)C(=O)NC(C(=O)N1CCCC1C(=O)NC(c1ccccc1)c1ccccc1)C(C)C (stereo not drawn) | -1% | -22% | -9% | ? | -3% | -22%
COc1ccc(N(C)S(=O)(=O)c2cccc(C(=O)OCC(=O)c3c(N)n(C)c(=O)n(C)c3=O)c2)cc1 | ? | -9% | -2% | 23µM* | -13% | 13µM*
O=S(=O)(c1ccc(Oc2ccccc2)cc1)N1CCOCC1 | 8% | -7% | -3% | -5% | -1% | -18%
O=C(Nc1ccccc1)N1CCCN(c2nccc(C(F)(F)F)n2)CC1 | 3% | -31% | 12% | 29µM* | 28% | ?
SMILES | TGFb inhibitor | HepG2 tox | HT1080 IDH1KD tx | TDP1 cell CPT | HT1080NT lethal | DT40 TDP1 no CPT
COc1ccc(CCN2C(=O)C(Oc3ccccc3C)C2c2ccc3c(c2)OCO3)cc1 (stereo not drawn) | -2% | 7% | -14% | 15µM* | -12% | 16µM*
COc1ccc(Cl)cc1NS(=O)(=O)c1ccc2c(c1)NC(=O)CCS2 | -20% | -30% | -9% | ? | 4% | 4.6µM*
O=C(CCC(=O)N1Cc2ccccc2Oc2ncccc21)NCc1ccccc1Cl | 2% | 9% | . | -26% | . | ?
COc1ccc(NC(=S)N(CCCN2CCCC2)Cc2cccs2)cc1 | 7% | -5% | 1% | 8% | -8% | -6%
CC[C@H]1C(Nc2ccccc2)C[C@@H]2CCN3C(=O)CC[C@H]1[C@H]23 (stereo partly drawn) | -2% | -1% | 6% | -17% | -5% | ?
COc1ccc(NC(=O)Cn2c(=O)cc(C)c3c(C)nn(C)c32)cc1 | -2% | 0% | . | ? | . | 3.3µM*
CCOC(=O)c1c(C)oc2nc(C)nc(Nc3cccc(OC)c3)c12 | -2% | 7% | . | -27% | . | -25%
Cc1ccc(C(=O)NNC(=O)CSc2nnc(C3CC3)n2C)cc1 | -7% | -8% | -15% | 19% | -10% | -17%
COC(=O)c1ccc(CSc2ncnc3c2sc2nc(N4CCOCC4)c4c(c23)CCCC4)o1 | -3% | -23% | 0% | ? | 6% | 18µM*
O=C(c1cc2c(s1)CCCC2)N1CCN(S(=O)(=O)c2ccccc2)CC1 | 0% | 10µM* | -3% | -23% | 1% | ?
CCOC(=O)N1CCN(S(=O)(=O)c2ccc(C(=O)Nc3sc4c(c3C(N)=O)CCN(CC)C4)cc2)CC1 | 6% | -29% | ? | ? | ? | 21µM*
Cc1ccc(-c2c(C(=O)N3CCN(c4cc(Cl)ccc4C)CC3)oc(=O)c3ccccc23)cc1 | 0% | -2% | . | ? | . | ?
COc1cc(OC)cc(C2=Cc3ccc(OC)cc3C(CC(C)=O)N2c2ccc(C#CCCO)cc2)c1 (stereo not drawn) | . | . | ? | ? | ? | 21µM*
COc1cc(C#Cc2c(-c3cncn3C)n(C)c3ccc(-c4cc(OC)c(OC)c(OC)c4)cc23)cc(OC)c1 | ? | -14% | ? | 21µM* | ? | 16µM*

Source: PubChem BioAssay (National Center for Advancing Translational Sciences (NCATS))
